The source of these data is PubChem BioAssay.

For orientation: IC50 means the concentration needed to halve the response being measured.

Molecules are shown by their SMILES. Inconclusive results are not listed. Activity calls are given as the source filed them. Unless noted, the limit is not given here; nearly all actives have IC50 up to about 30 µM.

One assay in a line: growth inhibition of DIPG cells – cell-based, MIPE5.0 library, qHTS (AID 1347068).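 As to IC50: cells exposed to compound for 48 hours before viability readout.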 The conditions noted are these: SU-DIPG-XXV viability. (Quantitative high-throughput screening tests each substance at several concentrations.)
As for `CN1CCN(C2CCC(n3cc(-c4ccc(Oc5ccccc5)cc4)c4c(N)ncnc43)CC2)CC1` (centres undefined), the IC50 is 8.33 µM (active).

For `C=CC(=O)Nc1cccc(Nc2nc(Nc3ccc(Oc4ccnc(C(=O)NC)c4)cc3)ncc2F)c1`, the IC50 was 13.2 µM (active).

Regarding `COc1cc2c(cc1OC)CN(CCc1ccc(-n3nnc(-c4cc(OC)c(OC)cc4NC(=O)c4cc(=O)c5ccccc5o4)n3)cc1)CC2`, the outcome was inactive.

As to `COc1ccc(C(=O)N2CCN(C(=O)/C=C/c3ccc(Br)cc3)CC2)cc1`, the compound was classed as inactive.

For `C=CC(=O)Nc1cccc(C)c1Nc1ncc2cc(-c3c(Cl)c(OC)cc(OC)c3Cl)ccc2n1`, the IC50 was 9.34 µM (active).

In the case of `Cc1cnc(NC(=O)c2cc(Oc3cnc(C(=O)N(C)C)nc3)c3cc(C)oc3c2)cn1`, the compound was classed as inactive.

For the compound `CC(C)(CO)n1cc(C(=O)c2cncc(NC(=O)Cc3ccc(Cl)cn3)c2)c2cnc(N)nc21`, the call was inactive.

Turning to `CCCNC(=O)c1cn2ncnc(Nc3cc(C(=O)NC4CC4)ccc3C)c2c1C`, the call was inactive.

On to `CC(C)[C@](O)(c1ccc2cc(OC(F)F)c(OC(F)F)cc2c1)c1cn[nH]n1`, for which the compound was called inactive.

`Cn1cc(-c2c[nH]c3ncnc(N4CCOCC4)c23)cn1`: the result was inactive.

`C[C@@H](OC[C@@]1(c2ccccc2)CC[C@]2(CCC(=O)N2)CN1)c1cc(C(F)(F)F)cc(C(F)(F)F)c1`: the IC50 was 20.9 µM (active).

On to `C[C@]1(C(=O)N(CCCC(=O)O)Cc2cccc(Cl)c2)CCN1C(=O)c1csc2ccccc12`, for which the result was inactive.

As to `COC1CCC(N2C(=O)CNc3ncc(-c4ccc(C(C)(C)O)nc4)nc32)CC1` (centres undefined), the concentration for half-maximal inhibition (IC50) was 14.8 µM (active).

Consider `COc1cc(-c2cn(C)c(=O)c3cnccc23)c(OC)cc1CN(C)C`, for which the outcome was inactive.

`CC(C)C[C@@H]1NC(=O)[C@@H](C(C)C)NC(=O)[C@@H]2CCCN2C(=O)[C@@H](CC(=O)O)NC(=O)[C@@H](Cc2c[nH]c3ccccc23)NC1=O`: the compound was classed as inactive.

With `O=C([O-])C[O-].[Pt+2]`, the compound was classed as inactive.

With `Cc1cc(Nc2cc(N)ncn2)c(=O)n2c1C(=O)NC21CCCCC1`, the result was inactive.

For `COc1cc2c(NC3CCN(C)CC3)nc(N3CCCN(C)CC3)nc2cc1OCCCN(C)C`, the result was inactive.

`CCc1ccc2nc(Nc3cc(Cc4ccccc4)nc(NC4CCC(O)CC4)n3)sc2c1` (centres undefined): the compound was called inactive.

Turning to `C[C@H]1CNC(=O)c2cnn3ccc(nc23)N[C@H](C)c2cc(F)ccc2O1`, the IC50 was 2.95 µM (active).

Regarding `O=C1OC2(CCC(C(=O)Nc3ccn(-c4ccccc4F)n3)CC2)c2cnccc21` (centres undefined), the result was inactive.

As to `O=C(Nc1ccc2c(c1)CCN(Cc1ncn[nH]1)C2)c1ccccc1-c1ccc(C(F)(F)F)cc1`, the outcome was inactive.

On to `Cn1nccc1Nc1nccc(-c2cc3c(s2)C(C)(C)N(CCN2CCOCC2)C3=O)n1`, for which the outcome was inactive.

Take `CCCCCCCCCCCCCCCCOCCCOP(=O)(O)COC(CO)Cn1ccc(N)nc1=O` (centres undefined): the compound was called inactive.

For `CNc1nc(C)nc(N[C@H]2CCC[C@@H](C(=O)NCc3ccc(C#N)cc3C(F)(F)F)C2)n1`, the outcome was inactive.

In the case of `CCOc1cc(C(=O)N2CCC(N3CCN(C)CC3)CC2)ccc1Nc1ncc2c(n1)N(C1CCCC1)c1ccccc1C(=O)N2C`, the IC50 was 20.9 µM (active).

As for `COCCNc1cc(NC(=O)N2CCCc3cc(CN4CCN(C)CC4=O)c(C=O)nc32)ncc1C#N`, the compound was called inactive.

Take `CCC(CC)CC1(C(=O)Nc2ccccc2SC(=O)C(C)C)CCCCC1`: the compound was called inactive.

Take `CCO[C@@H]1OC(=O)C[C@@H]1NC(=O)[C@@H]1CCCN2C(=O)CC[C@H](NC(=O)c3nccc4ccccc34)C(=O)N12`: the compound was classed as inactive.

For `FC(F)(F)c1ccc(CNc2ccc(Cc3c[nH]c4ncccc34)cn2)cc1`, the compound was classed as inactive.

As for `CN[C@@H](C)C(=O)N[C@H](C(=O)N1CCC[C@H]1c1nc(C(=O)c2ccc(F)cc2)cs1)C1CCCCC1`, the call was inactive.

For the compound `CN1CCN(C(=O)[C@H]2[C@@H](C(=O)O)[C@H]3CC[C@@H]2O3)CC1`, the outcome was inactive.

With `N[C@@H](CCC(=O)O)C(=O)N[C@@H](Cc1c[nH]c2ccccc12)C(=O)O`, the outcome was inactive.

Take `COCCNCc1ccc(-c2cc3nccc(Oc4ccc(NC(=S)NC(=O)Cc5ccc(F)cc5)cc4F)c3s2)nc1`: the IC50 was 9.34 µM (active).

With `CCCS(=O)(=O)c1nc(NC2CC2)cc(-c2ccc3c(ccn3C3CC(C)(C)NC(C)(C)C3)c2)n1`, the IC50 was 3.12 µM (active).

With `CC[C@@H](Oc1cccc(CN(CCCOc2ccc(OC)cc2)c2nc3ccccc3o2)c1)C(=O)O`, the compound was called inactive.

Turning to `C=CC(=O)N1CCC[C@H](n2c(=O)n(-c3ccc(Oc4ccccc4)cc3)c3c(N)ncnc32)C1`, the compound was classed as inactive.

In the case of `O=C(Nc1cccc(Cl)c1)Nc1ncc(CCNc2ncnc3ccsc23)s1`, the IC50 is 11.8 µM (active).

For `Cc1ccc(-c2nn(C(C)(C)CNC(=O)c3ccncc3)c3ncnc(N)c23)cc1`, the IC50 was 14.8 µM (active).

Consider `N=C(N)c1ccc2nc(-c3cc(CC(=O)N[C@@H](CC(=O)O)C(=O)O)cc(-c4cc(S(N)(=O)=O)ccc4O)c3O)[nH]c2c1`, for which the outcome was inactive.

The next assay can be described thus: viability loss with induced miR-34 in A549 – imaging, A549 dox-inducible miR-34, nuclei and caspase counts, primary screen (AID 1347080;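 active = compounds whose cell count with miR-34 switched on is under 0.7 times the count with it off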). The conditions noted are these: A549 miR-34 inducible, Hoechst nuclei count, 48 h; stronger effect = lower value; cell number ratio, induced over uninduced.
Consider `C=CC(=O)Nc1cccc(Nc2nc(Nc3ccc(Oc4ccnc(C(=O)NC)c4)cc3)ncc2F)c1`, for which the fold change was 0.924 (inactive).

In the case of `O=C(Nc1ccc2c(c1)CCN(Cc1ncn[nH]1)C2)c1ccccc1-c1ccc(C(F)(F)F)cc1`, the fold change was 1.03 (inactive).

As to `CCC(CC)CC1(C(=O)Nc2ccccc2SC(=O)C(C)C)CCCCC1`, the fold change is 0.89 (inactive).

Turning to `O=C(Nc1cccc(Cl)c1)Nc1ncc(CCNc2ncnc3ccsc23)s1`, the fold change was 1.06 (inactive).
